Compound activity deposited in PubChem BioAssay by National Center for Advancing Translational Sciences (NCATS).
Many of the other results were omitted from the sample, so hits are more common in it than they were.
HT1080NT lethal: qHTS for induction of synthetic lethality in tumor cells producing 2HG: qHTS for the HT-1080-NT fibrosarcoma cell line. HT-1080-NT fibrosarcoma viability, CellTiter-Glo ATP luminescence, 48 h. Potency, µM (top dose mostly 46.1 µM), without a hit: at the highest dose activity, negative = less viability, hits mostly cytotoxic. 360,000 tested, 1.6% active. AID 686970, 2013;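 also: NT is the 2HG producing partner of a matched IDH1 knockdown line; potency is read from the fitted curve at half-maximal effect; 0% = DMSO-treated cells and -100% = media-only wells without cells; nearly all actives have a fitted effect of over 55% in size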
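Toxicity toward the 2HG-producing NT line was scored as %Activity, normalised to DMSO and no-cell wells, from CellTiter-Glo luminescence after 48 hours' treatment.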
TDP1 cell noCPT: qHTS for Inhibitors of human tyrosyl-DNA phosphodiesterase 1 (TDP1): qHTS in cells in absence of CPT | DT40 Tdp1-/- hTDP1 cells, no CPT, ATP luminescence, 48 h | Potency, µM (series often up to 46.2 µM), for the others: at the top dose activity change, negative = growth inhibition, hits mostly inhibitors | 420,000 tested, 15% active; also: potency is read from the fitted curve at half-maximal effect; nearly all actives have a fitted effect of over 55% in size
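DT40 Tdp1-/-;hTDP1 cells, no CPT (DMSO vehicle only), 400 cells/well; compounds pin-transferred; ≥48 hr, 37 °C; CellTiter-Glo 30 min RT dark, luminescence read.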
HT1080 IDH1KD tx: qHTS for induction of synthetic lethality in tumor cells producing 2HG: qHTS for the HT-1080-IDH1KD cell line. 360,000 tested, 2% active. Potency, µM (highest dose often 46.1 µM), inactives show top-dose activity, negative = toxicity, hits mostly cytotoxic. HT-1080 IDH1 knockdown viability, ATP luminescence, 48 h;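 also: potency is read from the fitted curve at half-maximal effect; 0% = DMSO wells and -100% = cell-free medium wells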
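% activity derives from luminescence (CellTiter-Glo), normalised to DMSO and no-cell wells. HT-1080-IDH1KD cells, 750/well, had 48 h compound exposure at 37 °C.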
IL1B secr inh: qHTS for Inhibitors of Inflammasome Signaling: IL-1-beta AlphaLISA Primary Screen; THP-1 LPS/ATP IL-1B secretion, AlphaLISA, 16 h; hits give low values; activity change, % at 57.5 µM; 360,000 tested, 4.7% active; AID 743279, 2014; in the data active = activity change below about -50%; inconclusive = mostly about -30% to -49%
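THP-1 cells pretreated 1 hr with compounds (up to 57.5 uM final), then stimulated with LPS (250 ng/mL final) plus ATP (1.25 mM final); secreted IL-1B measured by AlphaLISA after 16 hr, decreased signal indicating inhibition.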
TDP1 cell CPT: qHTS for Inhibitors of human tyrosyl-DNA phosphodiesterase 1 (TDP1): qHTS in cells in presence of CPT | 420,000 tested, 12% active | chicken DT40 Tdp1-/-;hTDP1 cells + 20 nM CPT, ATP luminescence, 48 h | AID 686979, 2013 | Potency, µM (series often up to 46.2 µM), inactives show at the top dose activity change, negative = growth inhibition, hits mostly inhibitors; also: potency is read from the fitted curve at half-maximal effect; nearly all actives have a fitted effect of over 55% in size
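Chicken DT40 Tdp1-/- cells complemented with human TDP1, 400 cells/well, exposed to compounds plus 20 nM camptothecin for at least 48 h at 37 C; viability read as ATP content by CellTiter-Glo luminescence.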
ALOX12 inh: Primary qHTS assay for inhibitors of human arachidonate 12S-lipoxygenase (ALOX12): Round 2. 580,000 tested, 1.1% active. purified 12hLO, xylenol orange hydroperoxide absorbance. Potency, µM (highest dose often 108 µM), without a hit: at the top dose activity change, negative = inhibition, hits mostly inhibitors. Polyunsaturated fatty acid lipoxygenase ALOX12 (Homo sapiens), P18054; also: potency is read from the fitted curve at half-maximal effect
Target sequence (P18054 whole entry, looked up): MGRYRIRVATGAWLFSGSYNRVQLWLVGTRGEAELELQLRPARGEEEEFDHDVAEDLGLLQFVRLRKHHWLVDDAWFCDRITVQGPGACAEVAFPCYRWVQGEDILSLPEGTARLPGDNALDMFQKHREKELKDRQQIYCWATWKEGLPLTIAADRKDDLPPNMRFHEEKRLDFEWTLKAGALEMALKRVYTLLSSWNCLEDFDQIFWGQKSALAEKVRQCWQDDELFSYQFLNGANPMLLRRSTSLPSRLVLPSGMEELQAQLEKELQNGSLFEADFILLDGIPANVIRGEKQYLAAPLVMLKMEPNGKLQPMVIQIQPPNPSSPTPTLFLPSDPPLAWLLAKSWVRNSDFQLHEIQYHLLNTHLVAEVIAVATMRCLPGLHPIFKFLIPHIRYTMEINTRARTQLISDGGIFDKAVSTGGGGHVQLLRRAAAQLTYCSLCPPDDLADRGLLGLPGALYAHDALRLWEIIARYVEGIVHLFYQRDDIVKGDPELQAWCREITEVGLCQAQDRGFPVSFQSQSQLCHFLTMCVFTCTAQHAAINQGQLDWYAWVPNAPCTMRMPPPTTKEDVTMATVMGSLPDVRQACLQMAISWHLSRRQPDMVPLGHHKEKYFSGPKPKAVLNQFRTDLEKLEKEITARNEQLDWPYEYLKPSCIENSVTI
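Purified human 12hLO (150 nM final) in 25 mM Hepes, 0.01% Triton X-100, pH 7.0 was preincubated 15 min at room temperature with compound. Then 40 uM arachidonic acid was added, 30 min. Hydroperoxide was read by Fe-XO absorbance ratio 573/405 nm.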
The depositor's hits bear a star; ? = inconclusive; · = no result given; [ ] = dose if it differs, or a comment. Unless noted, calls follow the shape of the dose curve; as a rule, active = well fitted curve in the direction sought with a large enough effect; inconclusive = small, poorly fitted or top-dose-only effect, or another doubt; inactive = no such curve, though single readings can be large; an effect the other way counts as inactive or inconclusive. Unless noted, % is scaled to controls: 0 for no effect and ±100 for the full control effect.

SMILES	HT1080NT lethal	TDP1 cell noCPT	HT1080 IDH1KD tx	IL1B secr inh	TDP1 cell CPT	ALOX12 inh
CNC(=O)CNC(=O)c1cc(-c2ccc(C)cc2)nc2ccccc12	·	·	·	·	·	-29%
Cc1ccc(Cn2c(SCC(C)C)nc3c2c(=O)n(C)c(=O)n3C)cc1	-1%	26µM*	-6%	-28	26µM*	-12%
Cc1nc2ccc(NC(=O)c3ccc(Cl)c(NC(=O)c4cccs4)c3)cc2s1	-15%	21µM*	-18%	37	?	6%
NC(N)=NN=C(c1ccc(F)cc1)c1ccc(C(F)(F)F)cc1	2.9µM*	2.3µM*	7.3µM*	-104*	2.6µM*	?
C(=C\c1ccccc1)/CN1CCN(C(c2cc3ccccc3o2)c2nnnn2C2CCCC2)CC1 (centres undefined)	16%	?	12%	-20	?	-17%
COc1ccc(CC2S/C(=N/N=C/c3ccc(O)cc3)NC2=O)cc1 (centres undefined)	-7%	-18%	-2%	4	5%	2%
COC(=O)c1cc(NC(=O)c2ccccc2)c(=O)oc1/C=C/Nc1ccc(Oc2ccccc2)cc1	7%	23µM*	2%	18	-25%	1%
Cn1ccc2c(-c3cccc(C=O)c3)cc3c(c21)C1CCC3C1 (centres undefined)	?	?	?	-8	23µM*	-14%
Cc1ccc(Cn2c(C(=O)O)cc3sccc32)cc1	-8%	-22%	1%	17	-20%	-10%
Cc1ccc(-n2c(-c3cccc(C)c3)nc3c(cnn3-c3ccccc3)c2=O)cc1	·	?	·	·	?	-26%
O=c1c2ccccc2ncn1-c1ccc([N+](=O)[O-])cc1[N+](=O)[O-]	-8%	18µM*	5%	-64*	16µM*	-4%
Cc1cc(C(=O)COC(=O)c2cc(O)c3ccccc3c2O)c(C)n1CC1CCCO1 (centres undefined)	-15%	?	-14%	30	16µM*	·
Cc1cc(C)n(-c2nc(Nc3ccccc3C(F)(F)F)nc(-n3nc(C)cc3C)n2)n1	9.2µM*	15µM*	?	-54*	16µM*	?
Cn1cnc2c1c(=O)n(CC(=O)N1CC(C(=O)N3CCOCC3)Oc3ccccc31)c(=O)n2C (centres undefined)	·	·	·	·	·	34%
Cc1nnc(SCc2c(C(=O)NC(C)C)oc3ccccc23)s1	·	·	·	·	·	9%
CN1C(=O)c2ccccc2C1=O	·	-24%[92.5 µM]	·	·	?	-9%[57.4 µM]
CCS(=O)(=O)c1cc([N+](=O)[O-])c(Sc2ccccc2NC(C)=O)s1	-1%	5.2µM*	-8%	-18	3.3µM*	14µM*
N#Cc1ccc(C(=O)N2CCC[C@H]2c2nc(-c3ccccc3)no2)cc1	·	·	·	·	·	3%
CCOc1ccc(-c2cc(NC(=O)Cn3ncc4c3-c3ccccc3OC4)on2)cc1OCC	-21%	-4%	-20%	10	-3%	1%
Cc1ccc(CN2C(=O)NC3(CCCN(C(=O)c4cc(F)ccc4F)C3)C2=O)cc1 (centres undefined)	·	·	·	·	·	5%
Cc1cc(C(=O)Cn2cc(C(F)(F)F)ccc2=O)c(C)n1-c1ccccc1	-11%	?	-7%	-20	?	-28%
C=CCOC(=O)COc1ccc2c(=O)c(Oc3ccc(OC)cc3)coc2c1	·	·	·	·	·	19%
COc1cccc(-c2cnc3c(NC(C)=O)cc(-c4cccc(C(=O)NCCN(C)C)c4)cn23)c1	16µM*	18µM*	?	-27	?	0%
CN(C)CCCNc1oc(-c2ccc([N+](=O)[O-])cc2)nc1C#N	·	·	·	·	·	-3%
N#Cc1cccc(C(=O)C(C#N)C(=O)Nc2cccc(C(F)(F)F)c2)c1 (centres undefined)	·	·	·	·	·	24%
SMILES	HT1080NT lethal	TDP1 cell noCPT	HT1080 IDH1KD tx	IL1B secr inh	TDP1 cell CPT	ALOX12 inh
Cc1ccccc1C1C=C(c2ccccc2)OC(c2ccccc2)=C1C=O (centres undefined)	·	·	·	·	·	5.6µM*
O=C(Nc1ccc([N+](=O)[O-])cc1)Nc1ccc2c(c1)OCCO2	-10%	15µM*	-5%	-68*	?	-2%
O=C(Nc1ncn(Cc2ccccc2F)n1)c1ccn(COc2ccc(Cl)cc2)n1	·	·	·	·	·	5%
O=S1(=O)c2ccccc2Nc2ccccc21	-3%	-24%	4%	-73*	8%	0%
CCOC(=O)c1ccc(NC(=O)Nc2cc3c(cc2N2CCCC2)n(C)c(=O)n3C)cc1	·	23µM*	·	·	?	-18%
CCOc1ccc(NC(=O)CSc2oc(-c3ccc(F)cc3)nc2S(=O)(=O)c2ccc(C)cc2)cc1	·	6.5µM*	·	·	5.8µM*	-1%
CC1(C(=O)O)CCCN1C(=O)c1ccc(Cl)cc1Cl (centres undefined)	21%	4%	?	3	?	-9%
COC[C@@H]1CN(S(C)(=O)=O)C[C@H]1c1ccncc1	·	·	·	·	·	29%
COc1ccc(N2CCN(c3oc(COc4ccc(Cl)cc4Cl)nc3C#N)CC2)cc1	0%	9.2µM*	-10%	-8	?	395%
COc1ccccc1/C=C1\SC(=S)N(CCC(=O)N2CCCCC2CCO)C1=O (centres undefined)	-4%	?	-13%	?	16µM*	-17%
CC(C)N(C(=O)COc1ncnc2ccccc12)c1ccccc1	·	·	·	·	·	29%
CCOC(=O)c1c(C)nn(-c2ccc(NC(=O)/C=C/C(=O)O)cc2)c1C	5%	1.5µM*	21%	0	-14%	?
CCc1ccc(CNC(=O)c2ccc(CS(=O)(=O)Cc3ccccc3C)o2)cc1	·	21µM*	·	·	21µM*	-16%
CC(=O)N1CCc2c(sc3c2c(=O)n(-c2ccc(F)cc2)c(=O)n3Cc2cc(C)ccc2C)C1	·	-1%	·	·	4%	0%
CC(C(=O)c1c[nH]c2ccccc12)N1CCC(C(=O)N2CCCCCC2)CC1 (centres undefined)	·	·	·	·	·	1%
Cc1cccc(Cn2c(Sc3ncccn3)nc3c2c(=O)[nH]c(=O)n3C)c1	·	·	·	·	·	7%
